These results are taken from PubChem BioAssay (NCATS).

Test [1] deals with Thyrotropin receptor (Homo sapiens) (UniProt P16473). Description: qHTS Assay for Antagonists of the Thyroid Stimulating Hormone Receptor (AID 488980). Also: series mostly up to about 58 µM; 0% is about no effect. The procedure, abridged:
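TSHR-transfected HEK293 cells (2000/well) in HEPES-buffered HBSS with 70 uM RO 20-1724 were stimulated with 4 nM TSH (EC80, final) in the presence of compound. cAMP was measured by HTRF competition after lysis and 30 min at RT.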
A general note: qHTS replaces the single test concentration by a dilution series.

Test [2] concerns the target D(1A) dopamine receptor (Homo sapiens) (UniProt P21728). Description: HTS Assay for Allosteric Agonists of the Human D1 Dopamine Receptor: Primary Screen for Agonists (AID 488981). Also: potency is read from the fitted curve at half-maximal effect. As to activation: 0% is about no effect. The procedure, abridged:
(§1)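 Tetracycline-induced HEK293 T-REx cells force-coupled to calcium signalling were incubated overnight at 30 C and dye-loaded at room temperature. Calcium flux over 180 s after compound addition flagged agonists; a further 180 s read after EC20 dopamine flagged potentiators.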

Test [3] shares this target. As to the kind of experiment: HTS Assay for Allosteric Agonists of the Human D1 Dopamine Receptor: Primary Screen for Potentiators (AID 488982). Also: potency is read from the fitted curve at half-maximal effect. Put shortly: as §1
Test [4] shares this target. As to the kind of experiment: HTS Assay for Allosteric Agonists of the Human D1 Dopamine Receptor: Primary Screen for Antagonists (AID 488983).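 Also: calcium flux response to an EC80 dopamine challenge measured with no-wash dye; nearly all actives have a fitted effect of over 65% in size.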 Also: potency is read from the fitted curve at half-maximal effect. The procedure, abridged:
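In this primary screen, compounds are applied to calcium-dye-loaded HEK293 T-REx cells with force-coupled D1 expression induced overnight at 30 C. An EC80 of dopamine follows the 180 s compound phase, and calcium is monitored for a further 180 s.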

Test [5] can be described thus: Validation screen for small molecules that induce genotoxicity in human embryonic kidney (HEK293T) cells expressing luciferase-tagged ELG1 (AID 493106). Also: 0% is about no effect. Put shortly: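 In this validation screen, increased ELG1-luciferase signal flags compounds causing genetic stress. HEK293T reporter cells are treated 16 hr (37 °C, 5% CO2), developed with ONE-Glo for 30 min at room temperature, and imaged on a CCD-based reader.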

The nature of test [6]: Nrf2 qHTS screen for inhibitors: Validation (AID 493153; active = well fitted inhibition curve with a large enough effect in the main read-out, with a control signal flat, not every such curve was filed as active). The following applies: Potency: luciferase luminescence; viability change: measured here: cytotoxicity max response. Put shortly:
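In this counterscreened reporter format, each well gives two signals: CellTiter-Fluor fluorescence for cytotoxicity and ARE-luciferase luminescence for Nrf2 function. A549 ARE_Fluc cells in 5% FBS OPTI-MEM were exposed to compound titrations for 18-24 h.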

The target in test [7] is ATPase family AAA domain-containing protein 5 (Homo sapiens) (UniProt Q96QE3). Description: Validation screen for small molecules that inhibit ELG1-dependent DNA repair in human embryonic kidney (HEK293T) cells expressing luciferase-tagged ELG1 (AID 493107). Also: nearly all actives have a fitted effect of over 70% in size. Also: potency is read from the fitted curve at half-maximal effect. The procedure, abridged:
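Compounds reducing 5-fluorouridine-driven ELG1-luciferase signal in HEK293T cells were scored; exposure lasted 16 hr at 37 °C with luminescence detected via ONE-Glo.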

The target in test [8] is Thyrotropin-releasing hormone receptor (Homo sapiens) (UniProt P34981). Description: qHTS for Small Molecule Agonists and Allosteric Enhancers of Human TRH Receptor: Validation Screen for Agonists (AID 493127;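 active = calcium activation more than 3 SD above the typical response in the agonist read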;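 also: intracellular calcium rise by fluo-8 fluorescence before TRH EC20 addition; 0% is about no effect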). The conditions noted are these: TRH receptor agonist cell assay; at 2 µM; stronger effect = higher value. The procedure, abridged:
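Kinetic fluorescence assay of agonist-induced calcium release: overnight-plated TRHR cells, room-temperature fluo-8 loading, baseline then compound addition with per-second reads.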

The target in test [9] is ATP-dependent 6-phosphofructokinase (Trypanosoma brucei brucei) (UniProt O15648). Description: qHTS Assay to Find Inhibitors of T. brucei phosphofructokinase: hit validation (AID 492961).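 Also: luminescence reports ADP formed as PFK phosphorylates fructose-6-phosphate with ATP; series mostly up to about 51 µM; % is scaled to controls: 0 for no effect and ±100 for the full control effect.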 The procedure, abridged:
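Reaction: 0.1 M triethanolamine pH 8.0, 5 mM MgCl2, F6P 0.5 mM, ATP 0.1 mM, PFK 1.25 nM, 45 min RT. Read-out: ADP-Glo luminescence. Analysis: concentration-response fits, classed by r2 and efficacy.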

Records with an inconclusive call do not appear. Active and inactive are the calls of the source. Unless noted, calls follow the shape of the dose curve; as a rule, active = well fitted curve in the direction sought with a large enough effect; inconclusive = small, poorly fitted or top-dose-only effect, or another doubt; inactive = no such curve, though single readings can be large; an effect the other way counts as inactive or inconclusive.

Sequence of Thyrotropin-releasing hormone receptor (Homo sapiens) (P34981 whole entry, looked up): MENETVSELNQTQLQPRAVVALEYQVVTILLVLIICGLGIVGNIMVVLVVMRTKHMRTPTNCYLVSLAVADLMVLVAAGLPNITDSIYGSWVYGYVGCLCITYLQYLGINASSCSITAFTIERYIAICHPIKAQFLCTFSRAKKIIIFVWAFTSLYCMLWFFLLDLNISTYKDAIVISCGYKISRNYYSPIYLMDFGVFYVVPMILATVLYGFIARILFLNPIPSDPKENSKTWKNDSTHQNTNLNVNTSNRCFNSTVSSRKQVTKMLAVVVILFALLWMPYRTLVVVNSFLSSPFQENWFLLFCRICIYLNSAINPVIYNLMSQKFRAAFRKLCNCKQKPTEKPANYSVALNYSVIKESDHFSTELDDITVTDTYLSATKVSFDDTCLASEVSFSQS
Sequence of ATPase family AAA domain-containing protein 5 (Homo sapiens) (Q96QE3 whole entry, looked up, the tested form may be a part): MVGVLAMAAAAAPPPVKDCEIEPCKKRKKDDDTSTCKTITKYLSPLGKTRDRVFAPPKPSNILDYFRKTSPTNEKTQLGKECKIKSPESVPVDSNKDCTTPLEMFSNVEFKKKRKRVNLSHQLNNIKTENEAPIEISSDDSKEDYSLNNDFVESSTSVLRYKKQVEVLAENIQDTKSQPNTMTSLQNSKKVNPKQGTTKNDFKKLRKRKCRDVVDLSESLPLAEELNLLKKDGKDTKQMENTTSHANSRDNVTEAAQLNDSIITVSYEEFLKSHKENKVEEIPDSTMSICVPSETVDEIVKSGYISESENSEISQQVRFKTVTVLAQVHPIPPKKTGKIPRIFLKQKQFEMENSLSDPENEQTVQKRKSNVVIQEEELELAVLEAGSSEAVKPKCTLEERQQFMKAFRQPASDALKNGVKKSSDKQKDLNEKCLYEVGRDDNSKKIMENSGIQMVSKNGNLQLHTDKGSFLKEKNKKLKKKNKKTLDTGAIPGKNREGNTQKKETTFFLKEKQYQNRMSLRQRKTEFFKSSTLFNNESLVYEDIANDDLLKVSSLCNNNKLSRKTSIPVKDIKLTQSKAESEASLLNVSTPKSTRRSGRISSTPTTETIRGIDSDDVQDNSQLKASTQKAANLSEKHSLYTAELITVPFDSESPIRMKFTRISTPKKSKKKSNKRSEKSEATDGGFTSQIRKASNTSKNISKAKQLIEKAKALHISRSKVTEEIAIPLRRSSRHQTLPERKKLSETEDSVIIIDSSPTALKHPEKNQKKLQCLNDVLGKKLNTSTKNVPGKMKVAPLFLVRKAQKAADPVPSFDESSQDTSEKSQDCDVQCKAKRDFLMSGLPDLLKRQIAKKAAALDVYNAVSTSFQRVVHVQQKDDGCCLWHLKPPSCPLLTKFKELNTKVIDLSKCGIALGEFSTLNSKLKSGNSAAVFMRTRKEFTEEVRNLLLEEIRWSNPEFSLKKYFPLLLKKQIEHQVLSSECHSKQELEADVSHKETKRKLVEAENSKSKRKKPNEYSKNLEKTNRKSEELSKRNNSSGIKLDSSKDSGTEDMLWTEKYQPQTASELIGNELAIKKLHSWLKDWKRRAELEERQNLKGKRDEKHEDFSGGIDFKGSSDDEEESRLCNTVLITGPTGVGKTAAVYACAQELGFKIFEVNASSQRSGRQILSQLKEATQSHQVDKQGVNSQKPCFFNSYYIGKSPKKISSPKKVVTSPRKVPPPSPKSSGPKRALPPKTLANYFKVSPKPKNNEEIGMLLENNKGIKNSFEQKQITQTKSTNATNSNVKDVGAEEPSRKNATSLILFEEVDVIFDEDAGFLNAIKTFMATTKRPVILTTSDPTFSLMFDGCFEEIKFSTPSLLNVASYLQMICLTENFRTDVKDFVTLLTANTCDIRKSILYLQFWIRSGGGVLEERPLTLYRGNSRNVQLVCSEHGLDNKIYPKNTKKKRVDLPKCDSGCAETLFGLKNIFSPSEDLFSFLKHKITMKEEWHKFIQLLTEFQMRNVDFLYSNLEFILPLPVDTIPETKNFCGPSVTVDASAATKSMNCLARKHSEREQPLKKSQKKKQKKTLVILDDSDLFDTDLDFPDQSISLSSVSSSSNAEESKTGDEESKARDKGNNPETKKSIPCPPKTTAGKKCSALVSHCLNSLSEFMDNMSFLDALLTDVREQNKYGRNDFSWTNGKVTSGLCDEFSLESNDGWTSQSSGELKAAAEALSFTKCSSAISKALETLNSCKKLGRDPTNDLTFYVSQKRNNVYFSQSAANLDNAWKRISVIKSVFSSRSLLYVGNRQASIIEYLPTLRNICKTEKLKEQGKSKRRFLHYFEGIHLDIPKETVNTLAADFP
Sequence of Thyrotropin receptor (Homo sapiens) (P16473 whole entry, looked up): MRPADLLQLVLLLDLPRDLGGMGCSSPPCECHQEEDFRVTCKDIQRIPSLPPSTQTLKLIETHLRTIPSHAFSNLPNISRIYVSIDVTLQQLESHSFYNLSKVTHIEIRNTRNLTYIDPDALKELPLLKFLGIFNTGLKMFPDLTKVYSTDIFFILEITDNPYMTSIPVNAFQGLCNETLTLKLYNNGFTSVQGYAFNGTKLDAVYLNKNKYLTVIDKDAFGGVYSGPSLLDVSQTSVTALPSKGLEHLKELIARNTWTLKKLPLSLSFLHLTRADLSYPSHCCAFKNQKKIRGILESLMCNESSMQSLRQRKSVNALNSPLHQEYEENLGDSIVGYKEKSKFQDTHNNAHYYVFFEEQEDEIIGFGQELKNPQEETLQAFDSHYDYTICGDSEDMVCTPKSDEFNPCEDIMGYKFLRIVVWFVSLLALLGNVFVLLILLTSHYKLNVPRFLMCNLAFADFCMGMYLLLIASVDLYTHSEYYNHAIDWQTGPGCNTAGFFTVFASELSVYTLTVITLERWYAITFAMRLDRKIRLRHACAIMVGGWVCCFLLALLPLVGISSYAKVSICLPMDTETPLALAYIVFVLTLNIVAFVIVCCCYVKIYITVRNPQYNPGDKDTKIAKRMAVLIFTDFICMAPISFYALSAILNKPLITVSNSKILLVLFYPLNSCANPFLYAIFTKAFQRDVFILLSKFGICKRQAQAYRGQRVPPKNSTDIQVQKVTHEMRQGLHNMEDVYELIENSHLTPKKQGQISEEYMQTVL
Sequence of D(1A) dopamine receptor (Homo sapiens) (P21728 whole entry, looked up): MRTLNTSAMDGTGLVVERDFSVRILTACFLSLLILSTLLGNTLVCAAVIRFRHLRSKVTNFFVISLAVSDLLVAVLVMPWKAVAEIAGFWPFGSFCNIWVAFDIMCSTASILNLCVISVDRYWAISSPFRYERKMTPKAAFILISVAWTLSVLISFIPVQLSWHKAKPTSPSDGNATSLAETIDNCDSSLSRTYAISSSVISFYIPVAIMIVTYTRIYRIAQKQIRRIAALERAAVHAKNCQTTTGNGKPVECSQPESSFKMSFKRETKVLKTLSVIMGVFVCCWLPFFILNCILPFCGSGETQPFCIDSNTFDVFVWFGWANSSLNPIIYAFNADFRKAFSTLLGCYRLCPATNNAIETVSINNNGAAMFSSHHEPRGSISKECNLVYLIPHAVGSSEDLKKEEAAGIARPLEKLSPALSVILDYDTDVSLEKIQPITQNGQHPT
Sequence of ATP-dependent 6-phosphofructokinase (Trypanosoma brucei brucei) (O15648 whole entry, looked up): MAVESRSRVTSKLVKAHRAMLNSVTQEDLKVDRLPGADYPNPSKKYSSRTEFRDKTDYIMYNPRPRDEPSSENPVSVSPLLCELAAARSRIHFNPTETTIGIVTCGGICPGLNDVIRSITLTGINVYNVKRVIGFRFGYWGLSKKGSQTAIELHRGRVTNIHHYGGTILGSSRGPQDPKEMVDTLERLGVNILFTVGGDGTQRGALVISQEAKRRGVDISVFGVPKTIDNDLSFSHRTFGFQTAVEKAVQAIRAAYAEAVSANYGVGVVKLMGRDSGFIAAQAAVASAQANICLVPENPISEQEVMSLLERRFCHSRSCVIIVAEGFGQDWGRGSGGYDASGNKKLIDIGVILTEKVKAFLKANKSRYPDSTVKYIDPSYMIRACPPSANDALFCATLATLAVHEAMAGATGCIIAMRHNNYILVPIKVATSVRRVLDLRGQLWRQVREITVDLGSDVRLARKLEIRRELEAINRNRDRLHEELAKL

Take `Cc1nc2c(OCc3ccccc3)cccn2c1CC#N`: the result in test [1] was inactive. Further, the Potency entry in [2], in test [3], in test [4], in test [5] and in test [6] was “inactive” in each case. Moreover, the viability change in test [6] is -7.51%.
Regarding `Clc1nccc2c1ccc1ccccc12`, in test [1], the call was inactive. For the same molecule, the Potency entry in test [2], in test [3], in test [5] and in test [7] was “inactive” in each case. For the same molecule, in [8], the activation was -6.94% (inactive).
In the case of `CCC1(O)CC2CN(CCc3c([nH]c4ccccc34)[C@@](C(=O)OC)(c3cc4c(cc3OC)N(C)C3[C@]45CCN4CC=C[C@@](CC)([C@@H](OC(C)=O)[C@]3(O)C(=O)OC)[C@H]45)C2)C1` (stereo partly specified), the molecule was called inactive in [1]. Further, the Potency result in [2], in [3] and in test [4] was “inactive” each time. For the same molecule, the activation in [8] was -0.125% (inactive).
Take `CCN(CC)CCCCCCCCOC(=O)c1cc(OC)c(OC)c(OC)c1`: in test [1], the call was inactive. The Potency result in [2], in test [3], in test [4], in [7] and in [6] was “inactive” throughout. Moreover, the activation in test [8] was 1.25% (inactive). In addition, the viability change in test [6] was determined as 6.3%.
On to `CCCN(CCc1ccccc1)C1CCc2c(O)cccc2C1` (stereo unspecified), for which, in test [1], the result was inactive. Besides, the Potency result in [2], in [3], in test [5], in test [7] and in test [6] was “inactive” throughout. In addition, in [8], the activation was 1.25% (inactive). The viability change in test [6] was -8.23%.
Take `CC1CNCCN1S(=O)(=O)c1cccc2cnccc12` (stereo unspecified): the molecule was called inactive in test [1]. The Potency entry in test [2], in test [3] and in test [5] was “inactive” each time. Further, the Potency in [7] is 8.2 µM (active). In test [8], the activation is 1.25% (inactive).
As to `CN1CCN(c2nc3cc(C(F)(F)F)ccc3n3cccc23)CC1`, the result in test [1] was inactive. Besides, the Potency entry in [2], in test [3], in [5], in [7] and in [6] was “inactive” in each case. For the same molecule, the activation in [8] is 1.06% (inactive). Moreover, the viability change in test [6] came to 3.07%.
With `Nc1ncnc2c1ncn2C1CCCC1`, the molecule was called inactive in [1]. Besides, the Potency entry in test [2], in [3], in test [7] and in test [6] was “inactive” in each case. Moreover, the activation in test [8] is 1.12% (inactive). Besides, the viability change in test [6] came out at 4.78%.
For `CNc1ncnc2c1ncn2[C@H]1C[C@H](OP(=O)(O)O)[C@@H](COP(=O)(O)O)O1`, the outcome in [1] was inactive. Moreover, the Potency result in test [2], in test [4], in test [5], in test [7] and in test [6] was “inactive” in each case. Moreover, the activation in test [8] is 1.25% (inactive). The viability change in test [6] is -10.4%.
For the molecule `NCC(O)(CS(=O)(=O)O)c1ccc(Cl)cc1` (stereo unspecified), in test [1], the call was inactive. Moreover, the Potency entry in test [2], in [4], in test [5], in test [7] and in test [6] was “inactive” in each case. Further, in test [8], the activation is 0.25% (inactive). The viability change in test [6] came to 4.12%.
With `N=C(N)c1ccc(OCCCCCOc2ccc(C(=N)N)cc2)cc1` (tested in a mixture with another compound), the result in test [1] was inactive. In addition, the Potency result in [2], in test [3], in test [5] and in test [6] was “inactive” in each case. In addition, the activation in test [8] was 1.31% (inactive). For the same molecule, the viability change in [6] was -17%.
Consider `NC(C(=O)N[C@@H]1C(=O)N2C(C(=O)O)=C(Cl)CS[C@H]12)c1ccccc1` (stereo partly specified), for which the call in [1] was inactive. The Potency entry in test [2], in test [3], in [5], in test [7] and in test [6] was “inactive” in each case. Besides, the viability change in [6] was 1.5%.
For the molecule `NCCS(=O)O`, the outcome in test [1] was inactive. The Potency result in [2], in [4], in [5], in test [7] and in test [6] was “inactive” in each case. Also, the activation in [8] is 1.19% (inactive). Besides, the viability change in test [6] turned out to be 6.69%.
As for `COCc1nc2c([nH]1)c(=O)n(C)c(=O)n2CC(C)C`, in test [1], the molecule was classed as inactive. For the same molecule, the Potency entry in test [2], in [4], in test [5], in [7] and in test [6] was “inactive” each time. Moreover, the activation in [8] was 0.875% (inactive). The viability change in test [6] was found to be 1.53%.
On to `Cn1c(=O)c2[nH]c(-c3ccc(S(=O)(=O)O)cc3)nc2n(C)c1=O`, for which, in [1], the outcome was inactive. The Potency result in test [2], in test [4], in test [5], in test [7] and in test [6] was “inactive” throughout. The activation in test [8] is 0.938% (inactive). Also, the viability change in test [6] was -2.21%.
`CN1C2CCC1CC(OC(c1ccccc1)c1ccccc1)C2` (stereo unspecified): the result in [1] and in [9] was inactive. The Potency entry in test [2], in test [4], in test [5], in test [7] and in [6] was “inactive” in each case. Besides, the activation in test [8] is 1.5% (inactive). The viability change in [6] was -14.9%.
With `O=C(O)c1cccnc1C(=O)O`, in test [1], the outcome was inactive. Further, the Potency entry in test [2], in [3], in test [5], in test [7] and in test [6] was “inactive” throughout. The viability change in test [6] was determined as 1.3%.
For `CC[C@@H]1Cc2cc(O)ccc2C2=C1c1ccc(O)cc1C[C@H]2CC`, in [1], the molecule was classed as inactive. Also, the Potency result in test [2], in [5] and in test [6] was “inactive” in each case. For the same molecule, in [3], the Potency is 2.59 µM (active). Besides, the activation in [8] is 6.69% (inactive). In test [6], the viability change was 1.92%.
As for `N=C(N)c1ccc(N)cc1`, the result in [1] was inactive. In addition, the Potency result in [2], in test [4], in test [5], in test [7] and in test [6] was “inactive” in each case. In addition, in test [8], the activation is -2.75% (inactive). Also, the viability change in [6] worked out at 3.63%.
`CCCn1c(=O)c2c(ncn2C)n(CCC)c1=O`: the call in test [1] was inactive. Besides, the Potency entry in test [2], in [4], in test [5], in test [7] and in [6] was “inactive” throughout. In addition, in test [8], the activation is 0.5% (inactive). Also, the viability change in test [6] was determined as 3.43%.
On to `CC(C)(CO)Cc1cc(C(C)(C)C)c(O)c(C(C)(C)C)c1`, for which, in test [1], the outcome was inactive. Moreover, in test [2], the Potency is 15.8 µM (active). For the same molecule, the Potency entry in test [4], in [5], in [7] and in [6] was “inactive” in each case. Further, the activation in test [8] is -13.9% (inactive). Moreover, the viability change in test [6] came out at 10.3%.
For `COC(=O)C1=C(C)NC(C)=C([N+](=O)[O-])C1c1ccccc1C(F)(F)F` (stereo unspecified), in test [1], the call was inactive. In addition, the Potency result in [2], in test [3], in [5], in test [7] and in test [6] was “inactive” each time. Moreover, in test [8], the activation is -3.94% (inactive). Besides, in [6], the viability change was -10.2%.
Regarding `NOCC(=O)O`, the call in test [1] was inactive. Further, the Potency result in test [2], in test [4], in test [5], in [7] and in [6] was “inactive” each time. Besides, the activation in test [8] was 0.25% (inactive). Moreover, in test [6], the viability change was 18.2%.
As to `Cc1cccc(C(=O)NCN2CCN(c3ccccc3C#N)CC2)c1`, in [1], the call was inactive. The Potency entry in test [2], in test [3] and in test [5] was “inactive” throughout. Also, the activation in [8] is 0.562% (inactive).
Turning to `CN1CCC2(CCN3CCc4c(oc5ccccc45)C3C2)N(C)C1=O` (stereo unspecified), in [1], the molecule was classed as inactive. Besides, the Potency result in test [2], in test [5] and in test [7] was “inactive” throughout. Further, in test [4], the Potency was 10 µM (active). For the same molecule, the activation in test [8] was 0.25% (inactive).
In the case of `O=[N+]([O-])c1cccc2c(Br)[nH]nc12`, the molecule was called inactive in test [1]. Besides, the Potency result in test [2], in test [4], in test [5], in [7] and in [6] was “inactive” each time. Further, the activation in test [8] was -3.31% (inactive). In addition, the viability change in test [6] was 2.48%.
